Counter-ions that a name gives are not always drawn.
System: Drosophila S2 cl14 SmoIP sensor cells
Experiment: normalized SmoIP GFP fluorescence (untreated unstimulated = 0%, untreated Hh-stimulated = 100%); higher = more Smo activation sensor fluorescence
Settings: compound concentration: 2 uM, 24 h
[1] = stimulation: Hh conditioned medium (+Hh)
[2] = stimulation: mock conditioned medium (-Hh)
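Note: flow cytometry read-out as median GFP intensity of gated cells, compounds added 30 min before Hh-conditioned or mock medium, mock-treated cells serving as unstimulated baseline.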

SMILES	normalized SmoIP GFP fluorescence [1] [%]	normalized SmoIP GFP fluorescence [2] [%]
COc1cc2c(cc1OC)[C@@H]1Cc3ccc(OC)c(OC)c3CN1CC2 [rotundine]	160	12.5
Cn1cc(/C=C2\C(=O)Nc3cccnc32)c2ccccc21	158	60.2
Cc1cccc(Nc2cc(Cl)nc(SCC(=O)O)n2)c1C	93.8	-14.3
NC(=O)N1CCC(CC(=O)N2CCC(C3c4ncc(Br)cc4CCc4cc(Cl)cc(Br)c43)CC2)CC1 (stereo not drawn)	127	10.1
CC(C)(Cc1ccc2ccccc2c1)NC[C@@H](O)COc1cccc(Cl)c1C#N	157	12.8
CCOc1cc(N)c(Cl)cc1C(=O)NCC1CN(Cc2ccc(F)cc2)CCO1 (stereo not drawn) [Mosapride-citrate]	103	-4.68
CC1(C)CCC(CN2CCN(c3ccc(C(=O)NS(=O)(=O)c4ccc(NCC5CCOCC5)c([N+](=O)[O-])c4)c(Oc4cnc5[nH]ccc5c4)c3)CC2)=C(c2ccc(Cl)cc2)C1	104	-2.82
C[C@@H]1CCO[C@H]2Cn3cc(C(=O)NCc4ccc(F)cc4F)c(=O)c(O)c3C(=O)N12	140	-15.3
O=S(=O)(c1ccccc1)N(CC(F)(F)F)c1ccc(C(O)(C(F)(F)F)C(F)(F)F)cc1	104	-1.85
N#Cc1cc(CN2CCC(Nc3ncnc4sc(Cl)cc34)CC2)ccc1F	129	-12.6
Cc1ccc(C(=O)N(CCCN)[C@@H](c2oc3cc(Cl)ccc3c(=O)c2Cc2ccccc2)C(C)C)cc1	141	2.05
CNC(=O)c1nn(C)c2c1C(C)(C)Cc1cnc(Nc3ccc(N4CCN(C)CC4)cc3)nc1-2	107	-11.7
CCN1CCN(c2ccc(Nc3cc(N(C)C(=O)Nc4c(Cl)c(OC)cc(OC)c4Cl)ncn3)cc2)CC1	111	-12.7
CN(C)CCN(Cc1ccccc1)c1ccccn1 [tripelennamine-hydrochloride]	112	-3.9
Nc1c(Br)cc(Br)cc1CN[C@H]1CC[C@H](O)CC1 [ambroxol-hcl]	106	-2.82
CCc1nc(N)nc(N)c1-c1ccc(Cl)cc1 [Pyrimethamine]	101	0.702
O=C1NC(=O)/C(=C/c2cccc(C(F)(F)F)c2)S1	107	-9.04

SMILES	normalized SmoIP GFP fluorescence [1] [%]	normalized SmoIP GFP fluorescence [2] [%]
CC[C@H]1OC(=O)[C@H](C)[C@@H](O[C@H]2C[C@@](C)(OC)[C@@H](O)[C@H](C)O2)[C@H](C)[C@@H](O[C@@H]2O[C@H](C)C[C@H](N(C)C)[C@H]2O)[C@](C)(OC)C[C@@H](C)C(=O)[C@H](C)[C@@H](O)[C@]1(C)O [clarithromycin]	147	-6.97
O=C(NC(NC(=S)Nc1ccc(F)c([N+](=O)[O-])c1)C(Cl)(Cl)Cl)C(c1ccccc1)c1ccccc1 (stereo not drawn)	108	0.815
COc1ccc([C@H]2CNC(=O)C2)cc1OC1CCCC1 [sRolipram]	102	-4.08
O=C(Nc1ccccc1)N1CCN(c2nc(-c3ccccc3)ns2)CC1	104	-0.889
CC(C)(Oc1ccc(C2CC2(Cl)Cl)cc1)C(=O)O (stereo not drawn) [ciprofibrate]	108	-5.35
CC1(C)CCC2=C(O1)c1ccccc1C(=O)C2=O [beta-lapachone]	113	-0.264
C[C@H](NC(=O)/C(C#N)=C/c1cccc(Br)n1)c1ccccc1	86.1	8.14
C[N+]1(C)CCC(=C(c2ccccc2)c2ccccc2)CC1 [diphemanil-methylsulfate]	110	-3.62
CCCCCCCN(CC)CCCC(O)c1ccc(NS(C)(=O)=O)cc1 (stereo not drawn) [ibutilide-fumarate]	108	-6.16
CN(C)C(=O)C(CCN1CCC(O)(c2ccc(Cl)cc2)CC1)(c1ccccc1)c1ccccc1 [Loperamide-hydrochloride]	106	7.46
COc1cc2ncnc(Oc3cccc(NC(=O)Nc4cc(C(C)(C)C(F)(F)F)on4)c3)c2cc1OC	138	-13.4
COc1ccc(-c2ccc3c(N4CCOC[C@@H]4C)nc(N4CCOC[C@@H]4C)nc3n2)cc1CO	61.4	-2.96
CNC(=O)c1ccccc1Sc1ccc2c(/C=C/c3ccccn3)n[nH]c2c1 [Axitinib]	142	28.7
CN1C2CCC1CC(OC(=O)C(O)c1ccccc1)C2 (stereo not drawn) [homatropine-bromide]	102	-4.81
CN(C)C1CCN(C(=O)c2ccc(NC(=O)Nc3ccc(-c4nc(N5CCOCC5)nc(N5CCOCC5)n4)cc3)cc2)CC1	53	-21.4
Cc1cc(C)c(CNC(=O)c2cc(-c3ccc(CN4CCOCC4)cc3)cc3c2cnn3C2CCCC2)c(=O)[nH]1	104	-0.264
CN(C)Cc1cccc(N=C(c2ccccc2)c2c(O)[nH]c3cc(C(=O)N(C)C)ccc23)c1	86.4	-3.71

From the supplement of paper PMC5662767
